From PubChem BioAssay (NCATS) come the findings set out here.

Records with an inconclusive call do not appear. Entries that show only a call come without a potency. The source made the active and inactive calls. Calls come from the whole dose curve; as a rule, active = well fitted cell-killing curve with a large enough effect; inconclusive = small, poorly fitted or top-dose-only effect, or effect the other way, or another doubt; inactive = no such curve, though single readings can be large or run the other way.
Potency is the fitted concentration of half-maximal effect.

The nature of the test: Identifying Small Molecule Inhibitors of Pancreatic Cancer Stem Cells (Panc1, Adherent) (AID 1259362). Conditions: Potency: viability; series mostly up to 46.1 µM. From the text:
Progenitor-like cancer cells, often referred to as cancer stem cells (CSC), are believed to be the drivers of therapeutic resistance and rapid recurrence. CSCs are postulated to reside in specific niches characterized by low oxygen tension, limited nutrient supply, and high redox load. Selectively targeting CSC, alone or in combination with cytotoxic agents, as a means to produce durable remissions is an appealing concept. Modeling these cells in in vitro setting is an important step in finding new therapies and/or targets. Multiple reports highlight that forcing cells in culture into 3-dimensionaly architectures (spheroids) re-establishes key progenitor-like transcriptional signatures. Pancreatic cancer is among the diseases with the most dismal outlook which is driven, largely, by recurance following front-line therapies. […] In hopes of deriving new insight into the targeting of these pancreatic CSCs we examined three established pancreatic cancer cell lines in cytotoxicity assays versus a collection of approved and investigational drugs. Importantly, we screened these lines as traditional monolayer (2D) and spheroid (3D) formats to gain an appreciation of agents with differential activity.
Multicellular tumor spheroids from Panc1, MiaPaCa-2, and the primary low-passage tissue culture line SB.06 were seeded in stem cell media (SCM) in nonadherent 6-well plates coated with hydrogel (Corning Life Sciences, Chelmsford, Mass) and pancreatic spheres generated for 14 days before screening. Cells were seeded into 1536-well solid-bottom white tissue culture treated Greiner Bio One Plates (789173-F) using a MultiDrop Combi (Thermofisher Scientific) dispenser and a small sterile cassette. One column was media alone to be used as a :"no cells" control. The plates were then covered with sterilized stainless steel gasketed lids from Kalypsys. After allowing cells to attach for 4 hours, 23 nL of test compound or control (negative control DMSO and positive control 9.2 uM Bortezomib-final) were added from a 1536-well polypropylene compound source plate to each well using a 1536 head pin tool from Kalypsys. Cells were then incubated for 48 hours at 37C, 95% relative humidity and 5% CO2. After 48 hours, plates were removed from the incubator and 3 uL of CellTiter-Glo (Promega) was added using an Aurora Flying Reagent Dispenser Bioraptor. Plates were incubated at room temperature for 10 minutes prior to reading the luminescence on the Viewlux (PerkinElmer). The relative luciferase units are used to calculate the percent activity using the activity of DMSO in the cells and no cells columns for normalization of no inhibition and full inhibition respectively.
`CCCCCCCc1ccc(CCc2cccc(O)c2C(=O)O)cc1`: the Potency entry was “inactive”. Under `COc1ccc(C2=N[C@H](c3ccc(Cl)cc3)[C@H](c3ccc(Cl)cc3)N2C(=O)N2CCNC(=O)C2)c(OC(C)C)c1` stands “inactive”; under `NC(=O)c1ccc(-c2nc(-c3ccc4c(c3)OCO4)c(-c3ccccn3)[nH]2)cc1`, “inactive”. Regarding `C[C@]12CCC(=O)C=C1CC[C@@H]1[C@@H]2[C@@H](O)C[C@@]2(C)[C@H]1CC[C@]2(O)C(=O)CO`, the Potency result is “inactive”. Under `CCn1c(-c2nonc2N)nc2cnc(Oc3cccc(NC(=O)c4ccc(OCCN5CCOCC5)cc4)c3)cc21` stands “inactive”; under `CCOC(=O)N[C@@H]1CC[C@@H]2[C@@H](C1)C[C@H]1C(=O)O[C@H](C)[C@H]1[C@@H]2C=Cc1ccc(-c2cccc(F)c2)cn1`, “inactive”; under `NC(=O)C1CCCc2c1[nH]c1ccc(Cl)cc21` (stereo not given), “inactive”. Under `O=S(=O)(N=Cc1c(O)ccc2ccccc12)c1cccs1` stands “inactive”; under `CCc1cc(Nc2nccc(-c3c(-c4ccc(OC)c(C(=O)Nc5c(F)cccc5F)c4)nc4ccccn34)n2)c(OC)cc1N1CCC(N2CCN(S(C)(=O)=O)CC2)CC1`, “inactive”; under `CN([C@@H](Cc1ccc(OS(=O)(=O)c2cccc3cnccc23)cc1)C(=O)N1CCN(c2ccccc2)CC1)S(=O)(=O)c1cccc2cnccc12`, “inactive”. Under `CNCc1ccc(-c2[nH]c3cc(F)cc4c3c2CCNC4=O)cc1` stands “inactive”; under `CCOc1ccn(-c2ccc(F)cc2)c(=O)c1C(=O)Nc1ccc(Oc2ccnc(N)c2Cl)c(F)c1`, 6620 nM (active). `CC(C)c1onc(-c2c(Cl)cccc2Cl)c1COc1ccc(/C=C/c2cccc(C(=O)O)c2)c(Cl)c1`: the Potency result was “inactive”. Under `COc1cccc2cc(-c3nc(C4CCC(C(=O)O)CC4)n4ncnc(N)c34)[nH]c12` (stereo not given) stands “inactive”; under `CCN(c1ccccc1)c1cc(NC)[n+](C)c(C)n1`, “inactive”. The result for `Cc1cc2c(F)c(Oc3ncnn4cc(OC[C@@H](C)O)c(C)c34)ccc2[nH]1` reads “inactive”; that for `Cc1csc(NC(=O)c2sc3nc4c(c(C(F)(F)F)c3c2N)CCC4)n1`, “inactive”; that for `CCC(C)n1ncn(-c2ccc(N3CCN(c4ccc(OC[C@H]5CO[C@](Cn6cncn6)(c6ccc(Cl)cc6Cl)O5)cc4)CC3)cc2)c1=O` (stereo not given in full), “inactive”. Under `OC[C@H](Cc1ccccc1)Nc1nc(Oc2ccc3c(c2)CCC3)nc2c1ncn2Cc1ccc(-c2ccccc2)cc1` stands 1320 nM (active); under `COc1ccc(CCN2CCN(CCCc3ccccc3)CC2)cc1OC`, “inactive”; under `O=c1[nH]c(-c2ccc(C(F)(F)F)cc2)nc2c1CSCC2`, “inactive”.

For `COc1ccccc1[C@H](c1cccc2ccccc12)[C@@](C)(C#N)C(=O)N1CCC(c2cccc(C(F)(F)F)c2)CC1`, the Potency result was “inactive”. The result for `CCC(C)N(C)C(=O)c1cc2ccccc2c(-c2ccccc2Cl)n1` (stereo not given) reads “inactive”; that for `CC(=O)NC(C)c1ccc(Oc2ccc(OC(C)C)cc2)cc1` (stereo not given), 4690 nM (active).

With `Cc1ccnc(NS(=O)(=O)c2ccc(NC(=O)Nc3ccc(S(=O)(=O)Nc4nccc(C)n4)cc3)cc2)n1`, the Potency is 23.5 nM (active). Regarding `Cc1cccc(-c2[nH]c(C(C)(C)C)nc2-c2ccc3nccnc3c2)n1`, the Potency entry is “inactive”. Under `O=C(O)CCc1ccc(NCc2cccc(Oc3ccccc3)c2)cc1` stands “inactive”.

On to `COc1ccc2c3n(c(=NC(=O)c4cccnc4)nc2c1OC)CCN3`, for which the Potency was 2350 nM (active).

On to `Cc1cccc(-c2nn(C(=S)Nc3ccccc3)cc2-c2ccnc3ccccc23)n1`, for which the Potency entry was “inactive”. As for `Nc1ncnc2nc(-c3ccc(N4CCOCC4)nc3)cc(-c3cccc(Br)c3)c12`, the Potency entry is “inactive”. Consider `CC[C@H](Nc1ncnc2nc[nH]c12)c1nc2cccc(F)c2c(=O)n1-c1ccccc1`, for which the Potency result was “inactive”. Regarding `CCCc1nc2c(C)cc(-c3nc4ccccc4n3C)cc2n1Cc1ccc(-c2ccccc2C(=O)O)cc1`, the Potency result is “inactive”.

For `COc1ccc(CC2=NN3C([C@@H](CCc4ccccc4)[C@@H](C)O)=NC(C)C3C(=O)N2)cc1OC` (stereo not given in full), the Potency entry was “inactive”. Regarding `O=C(O)c1ccc(-c2c[nH]c3ccc(-c4ccccc4)cc23)cc1C1CCCC1`, the Potency result was “inactive”. As to `c1ccc(-c2nn3c(c2-c2ccnc4cc(OCCN5CCOCC5)ccc24)CCC3)nc1`, the Potency result is “inactive”. As for `CCOc1cc(C(=O)Nc2ccc(Cl)c(-c3nc4ccccc4[nH]3)c2)cc(OCC)c1OCC`, the Potency entry is “inactive”. The result for `COc1ccccc1-c1cccc(-c2c(O)c3cc(C#N)c(Cl)cc3[nH]c2=O)c1` reads 1180 nM (active). The result for `C#Cc1cccc(Nc2ncnc3cc(OCCOC)c(OCCOC)cc23)c1` reads “inactive”; that for `Cc1c(C)c2c(c(C)c1O)CCC(C)(COc1ccc(CC3SC(=O)NC3=O)cc1)O2` (stereo not given), “inactive”; that for `Fc1ccc(Cl)cc1-c1nc(Nc2ccncc2)c2nccnc2n1`, “inactive”.
